# In the library only some 5.8% were active in any assay of this set; here they are far more common.
# RORg inh: qHTS for inhibitors of ROR gamma transcriptional activity; Nuclear receptor ROR-gamma (Mus musculus), P51450; Drosophila S2 Gal4-RORgamma UAS-luciferase reporter, 20 h; Potency, µM (doses to about 53.6 µM), for the others: top-dose activity change, negative = inhibition, usual class: inhibitors; hit rate 5.4% among 310,000; AID 2551, 2010; note: potency is the fitted concentration of half-maximal effect; % is set by controls: 0 for no effect and ±100 for the full control effect; nearly all actives have a fitted effect of over 60% in size
#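 Using a luciferase readout, inhibitors were identified by reduced reporter activity in Drosophila cells coexpressing a copper-inducible Gal4–ROR gamma fusion and UAS-driven Photinus luciferase, incubated 20 hr after 700 uM copper sulfate.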
# TRPV1 potentiator: HTS Assay for Compounds that Act as Potentiators of the Vanilloid Receptor 1 | Transient receptor potential cation channel subfamily V member 1 (Homo sapiens), Q8NER1 | TRPV1-expressing cells, Fluo-8 calcium influx, capsaicin EC20 potentiation | potentiation, % at 8.33 µM | hit rate 0.02% among 320,000; in the data active = potentiation above about 80%; inconclusive = between about 30% and that limit; note: 0% is about no effect
# Target sequence (Q8NER1 whole entry, looked up): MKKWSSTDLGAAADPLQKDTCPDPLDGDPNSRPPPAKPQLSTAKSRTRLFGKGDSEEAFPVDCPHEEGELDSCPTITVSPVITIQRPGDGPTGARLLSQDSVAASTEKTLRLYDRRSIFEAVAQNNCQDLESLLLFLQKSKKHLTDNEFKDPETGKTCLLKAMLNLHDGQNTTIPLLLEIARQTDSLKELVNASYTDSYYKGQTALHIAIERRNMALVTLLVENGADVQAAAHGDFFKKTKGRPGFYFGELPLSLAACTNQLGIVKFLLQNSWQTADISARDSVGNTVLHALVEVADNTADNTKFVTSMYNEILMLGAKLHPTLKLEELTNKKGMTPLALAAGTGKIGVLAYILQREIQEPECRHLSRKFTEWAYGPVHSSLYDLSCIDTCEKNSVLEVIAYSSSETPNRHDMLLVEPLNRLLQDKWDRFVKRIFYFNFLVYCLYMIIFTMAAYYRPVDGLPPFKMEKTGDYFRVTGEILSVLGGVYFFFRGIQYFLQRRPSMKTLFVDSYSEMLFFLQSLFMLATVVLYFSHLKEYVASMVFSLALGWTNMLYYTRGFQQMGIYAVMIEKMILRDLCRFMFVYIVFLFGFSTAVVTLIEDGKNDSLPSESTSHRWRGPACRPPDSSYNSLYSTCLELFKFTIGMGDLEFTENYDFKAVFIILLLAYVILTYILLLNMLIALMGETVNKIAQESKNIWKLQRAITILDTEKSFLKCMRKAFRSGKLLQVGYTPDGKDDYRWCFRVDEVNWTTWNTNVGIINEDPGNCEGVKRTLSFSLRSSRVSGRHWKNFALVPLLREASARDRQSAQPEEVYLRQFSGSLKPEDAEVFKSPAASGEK
#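 Fluo-8 calcium influx in TRPV1-expressing cells, kinetic read (ex 480/em 520 nm). Compound added and read 3 min for agonist activity, followed by capsaicin at EC20 final and 2 min further read for enhancement.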
# uPA surface inh: qHTS for Inhibitors of Cell Surface uPA Generation; AID 540303, 2011; Potency, µM (titrated, usually from 38.3 µM), for the others: at the top dose activity change, negative = inhibition, most hits filed as inhibitors; hit rate 0.31% among 330,000; cell surface uPA generation assay, qHTS; active = well fitted inhibition curve with a large enough effect; inconclusive = small, poorly fitted or top-dose-only effect; inactive = no such curve, though single readings can be large or run the other way; tested in mouse RAW 264.7 cells; note: potency is the fitted concentration of half-maximal effect; % is set by controls: 0 for no effect and ±100 for the full control effect; nearly all actives have a fitted effect of over 55% in size
# Gal4-VP16 FLuc: VP16 counterscreen qHTS for inhibitors of ROR gamma transcriptional activity; Drosophila S2 Gal4-VP16 UAS-luciferase, luminescence, 20 h; Potency, µM (series often up to 53.6 µM), for the others: top-dose activity, negative = inhibition, most hits filed as inhibitors; hit rate 3.5% among 310,000; AID 2546, 2010;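 note: Gal4-VP16 expression switched on by copper sulfate through the metallothionein promoter; potency is the fitted concentration of half-maximal effect; % is set by controls: 0 for no effect and ±100 for the full control effect; nearly all actives have a fitted effect of over 50% in size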
# TRPV1 agonist: HTS Assay for Compounds that Act as Agonists of the Vanilloid Receptor 1; Transient receptor potential cation channel subfamily V member 1 (Homo sapiens), Q8NER1; TRPV1-expressing cells, Fluo-8 calcium influx, agonist mode; activation, % at 8.33 µM; hit rate 0.19% among 320,000; AID 540275, 2011; in the data active = activation above about 80%; inconclusive = between about 30% and that limit; note: 0% is about no effect
#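 Fluo-8 calcium influx in TRPV1-expressing cells, kinetic read (ex 480/em 520 nm). Compound added and read 3 min for agonist activity, followed by capsaicin at EC20 final and 2 min further read for enhancement.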
# * hit, by the source's call; u = inconclusive; x = not tested or not shown; ! = not active in a repeat; [ ] = another dose, or the depositor's remark. Unless noted, calls come from the whole dose curve; as a rule, active = well fitted curve in the direction sought with a large enough effect; inconclusive = small, poorly fitted or top-dose-only effect, or another doubt; inactive = no such curve, though single readings can be large; an effect the other way counts as inactive or inconclusive.
SMILES,RORg inh,TRPV1 potentiator,uPA surface inh,Gal4-VP16 FLuc,TRPV1 agonist
O=C(CSc1nnc(-c2ccccc2Br)o1)N1CCc2ccccc2C1,-34.5%,-3.2,2.0%,3.0%,21.5
Cc1c(C(C)C)c(=O)n(-c2ccc(S(=O)(=O)NC3CCCCC3)cc2)n1C,u,-15.6,-5.3%,11.2µM*,12.5
COC(=O)c1ccc(C(/C=C/[C@@H](C)C(=O)N(C)Cc2ccccc2)NC(=O)OCc2ccccc2)cc1 (some centres not stated),44.4%,x,x,-18.4%,x
CCc1ccc(NC(=S)Nc2ccc3[nH]c(=O)[nH]c3c2)cc1,12.6µM*,-2.8,1.8%,-65.5%,3.0
CC(NC(=S)NNS(=O)(=O)c1cccc([N+](=O)[O-])c1)c1ccccc1 (configuration not stated),7.08µM*,-2.0,-6.5%,6.31µM*,0.0
CC(C)CCNC(=O)C1CCC(=O)N1CCc1ccccc1 (configuration not stated),25.6%,14.4,2.6%,-8.3%,-3.1
C=C(C)CSc1cc(C)c(C#N)c2nc3ccccc3n12,u,8.1,-7.6%,3.98µM*,-6.2
Cc1ccc(NC(=S)N/N=C/c2c(C)nn(-c3ccccc3)c2N2CCCC2)cc1,u,1.7,-4.7%,0.1µM*,-1.9
C=CCN(CC=C)C(=S)NC(=O)/C=C/c1ccccc1,14.1µM*,1.9,-1.8%,-27.2%,-0.3
CC(=O)Nc1cccc(NC(=O)CSc2nc3c(c(=O)n(C)c(=O)n3C)n2C)c1,-5.4%,5.5,-0.1%,-9.4%,-1.6
C(=N\n1cnnc1)/c1cccc(Oc2ccccc2)c1,19.7%,-4.5,-1.1%,3.9%,1.1
COc1cccc(/C=N/n2c(C3CCCCC3)n[nH]c2=S)c1O,10µM*,-3.3,-2.8%,12.6µM*,1.1
Cc1ccc(SCC(CC(C)C)N2CCN(C)CCC2=O)cc1 (configuration not stated),-22.7%,x,x,-15.5%,x
C[C@@H]1C[C@@H]([C@@H](C)CC2CC(=O)NC(=O)C2)C(=O)[C@@H](C)C1,0.224µM*,x,x,-0.5%,x
Oc1ccc(/C=N/Nc2ccc(C(F)(F)F)cn2)cc1,4.47µM*,5.7,-8.0%,u,-1.9
O=C(CCl)Nc1cccc(S(=O)(=O)N2CCCCCC2)c1,35.5µM*,5.0,-9.5%,u,1.7
O=C(NC(=S)NCc1ccccc1)c1ccccc1Br,8.91µM*,10.7,2.9%,10µM*,6.3
CCOC(=O)c1ccccc1Nc1cc(C)nc2nc(-c3ccco3)nn12,x,-8.1,x,x,u
O=C(Nc1cccc(Cl)c1)c1cccc(N2C(=O)C3CC=CCC3C2=O)c1 (configuration not stated),4.0%,-11.5,3.7%,17.2%,26.0
COC(=O)c1ccccc1NC(=O)CCCn1nc([N+](=O)[O-])c(Br)c1C,41.3%,-1.5,3.3%,4.3%[10 µM],0.6
C=CCn1c(=O)c(CCC(=O)Nc2ccc(N3CCOCC3)cc2)nc2cc(C(F)(F)F)ccc21,22.0%,-16.9,-1.5%,-4.2%,24.9
CC(=O)Nc1nonc1NC(=O)CSc1nc2ccccc2o1,0.794µM*,15.3,3.6%,3.98µM*,-2.1
S=c1[nH]nc(Cc2sc(-c3ccccc3)nc2-c2ccccc2)o1,11.2µM*,-4.5,-2.5%,u,0.9
Cc1ccc(-n2nnc(-c3nccs3)n2)cc1,3.98µM*,-15.2,2.24µM*,5.62µM*,24.6
CC(C)CNC(=S)NC(=O)c1ccc(F)cc1,7.94µM*,-7.9,2.6%,u,20.4
SMILES,RORg inh,TRPV1 potentiator,uPA surface inh,Gal4-VP16 FLuc,TRPV1 agonist
CN(CC(=O)Nc1ccccc1Cl)CC(=O)Nc1cccc2ccccc12,x,x,6.2%,x,x
CCOc1ccccc1N1CCN(C(=S)NCc2ccc(Cl)cc2)CC1,19.1%,3.2,-1.2%,-8.7%,u
COC(=O)C(CC(=O)O)NCc1ccco1 (configuration not stated),3.8%,-2.9,5.7%,0.2%,0.3
O=[N+]([O-])c1cccc(-c2cn(-c3ccccc3)c(=S)[nH]2)c1,2µM*,-8.4,10.7%,11.2µM*,1.7
S=c1[nH]ccn1-c1cccc(Cl)c1,12.6µM*,-5.7,3.8%,u,-3.1
Cc1ccccc1N=CC1=C(O)c2ccccc2C1=O,0.199µM*,-11.4,-9.8%,1.26µM*,9.0
Cn1c2c(c(=O)n(C)c1=O)C(C(F)(F)F)(C(F)(F)F)N=C(c1ccc(Cl)cc1)N2,6.31µM*,-0.5,-15.6%,3.16µM*,6.6
CS(=O)(=O)Nc1cccc(-c2cncnc2NCc2cccnc2)c1,-16.3%,x,x,-4.0%,x
Cc1ccc(C(=O)NC(=S)NCc2ccco2)cc1,10µM*,-8.0,0.3%,u,14.4
COc1ccc(/C=C/C(=O)CC(O)(c2ccccc2)C(F)(F)F)cc1 (configuration not stated),14.1µM*,-1.1,-2.3%,u,7.8
O=C(N/N=C/C1CC=CCC1)c1ccc(Cl)cc1O (configuration not stated),12.6µM*,-23.9,4.0%,10µM*,20.8
COc1ccc(OC)c(C2=Nn3c(nnc3-c3cccc(OC)c3OC)SC2)c1,-1.1%,x,x,0.3%,x
CO/N=C/c1cc([N+](=O)[O-])ccc1Sc1ccc(C)cc1,-0.3%,24.9,x,-3.4%,12.0
CC(C)[C@H](O)C1=CCCCC1=O,6.8%,x,x,3.0%,x
COc1ccc(C)cc1NC(=S)N1CCN(c2ccccn2)CC1,u,-5.0,6.2%,u,-0.9
CCCCN1C(=S)NC[C@@H]1Cc1ccccc1,1.78µM*,22.0,2.2%,7.94µM*,1.3
Cc1ccccc1NCC(=O)c1ccc(Br)cc1,15.8%,-1.9,x,-15.3%,3.5
CCCCC(=O)NC(c1ccc(C(C)C)cc1)c1ccc2cccnc2c1O (configuration not stated),2.51µM*,-19.4,u,2.82µM*,6.7
O=[N+]([O-])c1ccc(NC(=S)N2CCc3ccccc32)cc1,12.6µM*,-6.8,3.6%,u,-8.4
CCOC(=O)C1CCN(C(=O)/C=C/c2ccc(S(=O)(=O)N3CCOCC3)cc2)CC1,x,x,-5.3%,x,x
CCC/C=N/NC(=O)c1ccccc1O,10µM*,-17.3,-7.9%,-81.0%,u
COc1ccccc1CNc1ccnc(-c2cccnc2)n1,5.1%,x,x,0.2%,x
O=C1C(=C2CCCCC2)SC(=S)N1Cc1ccco1,12.6µM*,-8.5,-7.4%,-0.8%,4.1

# Source: PubChem
